IL1B secr inh: blocks inflammasome-driven IL-1 beta release; THP-1 LPS/ATP IL-1B secretion, AlphaLISA, 16 h; hits give low values; activity change, % at 57.5 µM; hit rate 4.7% among 360,000; AID 743279; in the data active = activity change below about -50%; inconclusive = mostly about -30% to -49%
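THP-1 cells pretreated 1 hr with compounds (up to 57.5 uM final), then stimulated with LPS (250 ng/mL final) plus ATP (1.25 mM final); secreted IL-1B measured by AlphaLISA after 16 hr, decreased signal indicating inhibition.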
HT1080-NT tox: kills 2HG-producing HT-1080-NT fibrosarcoma cells. HT-1080-NT fibrosarcoma viability, CellTiter-Glo ATP luminescence, 48 h. Potency, µM (series often up to 46.1 µM), for the others: at the top dose activity, negative = less viability, usual class: cytotoxic. hit rate 1.6% among 360,000. AID 686970;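 note: NT is the 2HG producing partner of a matched IDH1 knockdown line; potency is the fitted concentration of half-maximal effect; 0% = DMSO-treated cells and -100% = media-only wells without cells; nearly all actives have a fitted effect of over 55% in size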
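HT-1080-NT fibrosarcoma cells (2HG-overproducing), 750 cells/well in RPMI with 5% FBS, dosed after 2 h and incubated 48 h at 37C. CellTiter-Glo luminescence normalized to DMSO and no-cell wells; concentration-response curves fitted and classed.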
TDP1 cell CPT: DT40-hTDP1 cell growth loss with CPT | chicken DT40 Tdp1-/-;hTDP1 cells + 20 nM CPT, ATP luminescence, 48 h | Potency, µM (top dose mostly 46.2 µM), for inactives: at the highest dose activity change, negative = growth inhibition, actives largely listed as inhibitors | hit rate 12% among 420,000 | AID 686979; note: potency is the fitted concentration of half-maximal effect; nearly all actives have a fitted effect of over 55% in size
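Chicken DT40 Tdp1-/- cells complemented with human TDP1, 400 cells/well, exposed to compounds plus 20 nM camptothecin for at least 48 h at 37 C; viability read as ATP content by CellTiter-Glo luminescence.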
DT40 TDP1 no CPT: qHTS for Inhibitors of human tyrosyl-DNA phosphodiesterase 1 (TDP1): qHTS in cells in absence of CPT; Potency, µM (series often up to 46.2 µM), for the others: at the highest dose activity change, negative = growth inhibition, actives largely listed as inhibitors; DT40 Tdp1-/- hTDP1 cells, no CPT, ATP luminescence, 48 h; hit rate 15% among 420,000; note: potency is the fitted concentration of half-maximal effect; nearly all actives have a fitted effect of over 55% in size
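Growth of hTDP1-complemented DT40 Tdp1-knockout cells is measured by ATP luminescence after at least 48 hr compound exposure at 37 °C, with DMSO substituting for the 20 nM CPT used in the parallel screen.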
12-LOX inh: blocks human arachidonate 12S-lipoxygenase; P18054; purified 12hLO, xylenol orange hydroperoxide absorbance; Potency, µM (series often up to 108 µM), for inactives: top-dose activity change, negative = inhibition, most hits filed as inhibitors; hit rate 1.1% among 580,000; AID 1671190; note: potency is the fitted concentration of half-maximal effect
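Purified human 12hLO at 150 nM in 25 mM Hepes, 0.01% Triton X-100, pH 7.0, preincubated 15 min at room temperature with compound. Reaction started with 40 uM arachidonic acid, 30 min at room temperature. Hydroperoxide measured by Fe-xylenol orange, 573/405 nm absorbance ratio.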
HT1080 IDH1KD tx: toxicity to HT-1080 IDH1 knockdown cells (counter line). HT-1080 IDH1 knockdown viability, ATP luminescence, 48 h. hit rate 2% among 360,000. Potency, µM (doses to about 46.1 µM), for inactives: top-dose activity, negative = toxicity, hits mostly cytotoxic;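 note: potency is the fitted concentration of half-maximal effect; 0% = DMSO wells and -100% = cell-free medium wells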
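IDH1KD HT-1080 cells, 750/well, RPMI + 5% FBS; compound pinned after 2 h settling; 48 h, 37 °C; CellTiter-Glo luminescence; % activity normalised to DMSO and no-cell wells; curves fitted, classed by r2 and efficacy.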
Numbers without * were called inactive; u = inconclusive; x = not tested or not shown; [ ] = dose if it differs, or a comment. The full list was thinned out, with hits kept by preference. Unless noted, calls come from the whole dose curve; as a rule, active = well fitted curve in the direction sought with a large enough effect; inconclusive = small, poorly fitted or top-dose-only effect, or another doubt; inactive = no such curve, though single readings can be large; an effect the other way counts as inactive or inconclusive. Unless noted, % is set by controls: 0 for no effect and ±100 for the full control effect.

SMILES	IL1B secr inh	HT1080-NT tox	TDP1 cell CPT	DT40 TDP1 no CPT	12-LOX inh	HT1080 IDH1KD tx
CCOc1ccc(CCNC(=O)c2c(C)oc3ncn(CC(C)C)c(=O)c23)cc1OCC	x	x	-28%	u	-9%	x
CCN(c1cccc(C(F)(F)F)c1)S(=O)(=O)c1ccc2c(c1)CCN2C(=O)C1CC1	u	-28%	16µM*	16µM*	33%	u
Cn1cnc([N+](=O)[O-])c1Sc1nc(N)nc2c1ncn2Cc1ccccc1	-101*	0%	u	u	-23%	-27%
COc1ccc(S(=O)(=O)N2CCCCC2)cc1NC(=O)Cn1cnc2ccccc2c1=O	-7	-9%	-7%	7%	-1%	-9%
CC(C)Cn1nc(C(=O)OCC(=O)Nc2ccccc2Cl)c2ccccc2c1=O	x	x	x	x	-5%	x
COc1ccc(OC(=O)c2cccc(OC)c2)cc1	x	x	x	x	-1%	x
CC(Nc1nc(-c2ccc(F)cc2)cs1)c1nc2cc(Cl)c(Cl)cc2n1CCOCCO (stereo not drawn)	0	u	23µM*	21µM*	0%	-23%
Cc1ccc(N2C(=O)c3ccccc3C2C(=O)c2ccc(C)c(C)c2O)cc1 (stereo not drawn)	-22	1%	u	18µM*	u	-10%
COCCCN(C(=O)C1=COCCO1)c1c(N)n(Cc2ccccc2)c(=O)[nH]c1=O	-7	-1%	-2%	-17%	16%	-2%
CC(=O)Nc1ccc(S(=O)(=O)NC[C@@H]2C=C(C)[C@H](CC(=O)O)C[C@H]2C(C)C)cc1	x	x	x	x	-5%[176 µM]	x
Cc1cc(OCC(=O)N(Cc2ccc(N(C)C)cc2)CC2CCCO2)ccc1Cl (stereo not drawn)	x	x	23µM*	-100%	0%	x
CCOC(=O)Cn1c(CN(Cc2ccccc2)Cc2ccccc2)nc2c1c(=O)n(C)c(=O)n2C	29	0%	21µM*	u	-17%	9%
Fc1ccccc1-c1cc2c(ccn2Cc2ccncc2)c(N2CCOCC2)n1	x	x	x	x	-28%[176 µM]	x
Cc1ccc(N2CCN(C(=O)c3c(C)oc4ncn(CC(C)C)c(=O)c34)CC2)c(C)c1	x	x	29µM*	7.3µM*	u	x
CC1CCC(NC(=O)c2csc3c2CCCC3)CC1 (stereo not drawn)	x	x	x	x	5%	x
CN(/N=C/c1cccc(Br)c1)C1=NS(=O)(=O)c2ccccc21	u	19%	u	23µM*	8%	25%
Oc1cccc(CN2CCOCC2)c1O	-5	14%	26µM*	u	u	6%
O=C(Nc1cccc(S(=O)(=O)Nc2ccc(Cl)cc2)c1)c1ccc(Cl)nc1	-8	u	2.3µM*	0.65µM*	u	u
COc1ccc(CC(=O)Nc2nnc(CC(C)C)s2)cc1S(=O)(=O)N1CCOCC1	7	-11%	-22%	-19%	-7%	-14%
O=C(CSc1nnc2ccc(-c3ccc(F)cc3)nn12)N1CCCc2ccccc21	x	x	x	x	-12%	x
Cc1ccc(Cn2c(C(C)Nc3nc(-c4ccc(F)cc4)cs3)nc3cc(Cl)c(Cl)cc32)cc1 (stereo not drawn)	30	0%	29µM*	u	-22%	-4%
O=[N+]([O-])c1cccc(-c2cc3cccc[n+]3cc2-c2cccc([N+](=O)[O-])c2)c1	18	1%	-10%	-12%	-12%	3%
COc1ccc2cnn(CC(=O)Nc3ccccc3)c(=O)c2c1OC	x	x	x	x	14%	x
CC1C(=O)N(Cc2cn(CCC3OCCCO3)nn2)CCS(=O)(=O)N1Cc1ccc(-c2ccncc2)cc1 (stereo not drawn)	-6	-6%	-25%	9.2µM*	15%	-3%
Cc1ccc(C2(CCNCc3ccc(N(C)C)cc3)CCOC(C(C)C)C2)cc1 (stereo not drawn)	-97*	23µM*	u	-109%	u	18µM*
CC(=O)NC(c1ccccc1)c1nc(-c2cnc3ccccc3c2)cs1 (stereo not drawn)	0	3%	12µM*	21µM*	-16%	3%

High-throughput results deposited in PubChem by National Center for Advancing Translational Sciences (NCATS).
